PP5 primary – PP5 (human) phosphatase inhibition; P53041; purified PP5c, OMFP substrate fluorescence; inhibition, % at 6.7 µM; actives 0.18% (n = 320,000);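 active means inhibition above the campaign's mean inhibition across all tested compounds plus 3 SD, cut at about 9.5% in these data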
Target sequence (P53041 whole entry, looked up): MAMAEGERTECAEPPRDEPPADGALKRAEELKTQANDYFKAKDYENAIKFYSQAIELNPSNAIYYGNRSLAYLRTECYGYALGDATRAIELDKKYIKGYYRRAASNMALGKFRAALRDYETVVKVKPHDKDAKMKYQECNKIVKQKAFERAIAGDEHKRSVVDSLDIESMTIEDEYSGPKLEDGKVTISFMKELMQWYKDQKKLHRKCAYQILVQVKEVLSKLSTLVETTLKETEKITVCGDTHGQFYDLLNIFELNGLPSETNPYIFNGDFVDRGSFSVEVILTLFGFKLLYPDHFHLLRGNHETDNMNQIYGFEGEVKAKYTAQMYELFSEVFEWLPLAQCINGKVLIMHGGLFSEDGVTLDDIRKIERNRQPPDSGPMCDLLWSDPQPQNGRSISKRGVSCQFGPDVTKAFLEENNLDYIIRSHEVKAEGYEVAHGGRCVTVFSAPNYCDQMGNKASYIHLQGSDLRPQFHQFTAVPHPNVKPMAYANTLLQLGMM
NR1D1 modulator – modulators of human Rev-erb alpha DNA binding | P20393 | Rev-erbα–FITC-DNA binding, fluorescence polarization, 90 min | activity, % at 10 µM | actives 0.79% (n = 370,000) | AID 1259318;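 active means activity above about 14%, limit read from the data; passing the limit was not always enough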
KLK7 zymogen act – activators of human kallikrein-7 zymogen; P49862; purified proKLK7, EDANS-DABCYL substrate fluorescence; 100% is mature enzyme control, 0% vehicle; activation, % at 7 µM; actives 0.9% (n = 370,000);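 active means activation above the mean of all tested compounds plus 3 SD, computed per campaign excluding outliers beyond control limits, cut at about 13% in these data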
PP1 inh – counter-screen for PP5 inhibitors: inhibitors of human PP1-alpha; actives 0.9% (n = 320,000); purified PP1alpha, OMFP fluorescence; AID 2235; P62136; inhibition, % at 6.7 µM;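 active means inhibition above the mean inhibition of all tested compounds plus 3 SD, computed separately for each screening campaign, cut at about 15% in these data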
PG9 binder – small molecules binding HIV-1 gp120 antibody PG9; actives 0.43% (n = 360,000); TR-FRET gp120-PG9 antibody binding; inhibition, % at 6.7 µM; in the data active means inhibition above about 8.5%
GASC-1 inh – blocks human GASC-1 demethylase activity; Q9H3R0; actives 0.069% (n = 330,000); inhibition, % at 2.35 µM; AID 2099; GST-JMJD2C(1-420) H3K9me3 demethylation, DELFIA europium;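 active means more than half of a compound's replicate wells show inhibition beyond 50%, single wells judged on their own value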;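 further: signal counts dimethyl H3K9 product captured on neutravidin plate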
Each line names hits and unclear results; the compound was inactive in the other large screens. Most compounds without a hit are left out; they make up all but 2.8% or so of the library.

O=C(Nc1ccc(Cl)c(Cl)c1)Nc1nccs1	PP1 inh 18
COc1ccc2c(c1)C(=NNc1ccc(C(=O)O)cc1)c1cc(OC)ccc1-2	PP1 inh 16
COC(=O)c1ccc(=O)c2nc3/c(=C/O)c(O)cc(=O)c3[nH]c12	PP1 inh 49 (no result: GASC-1 inh)
Cc1c2cc(O)c(=O)cc-2oc2cc(O)c(O)cc12	PP1 inh 33
C/C(=N\NC(=O)COc1ccc(C(C)(C)C)cc1)c1ccc(-n2ccnc2)cc1	PP1 inh 15
Cc1cc(Nc2ccc(OC(F)F)cc2)cc(=O)n1-c1ccc(OC(F)F)cc1	none (no result: PP5 primary, PP1 inh, GASC-1 inh)
CCCCOc1ccc(C(=O)NC2CCCCN(Cc3ccc(Cl)cc3)C2=O)cc1 (stereo not drawn)	none (no result: PP5 primary, PP1 inh, PG9 binder, GASC-1 inh)
CCCCC(=O)NC(c1ccccc1OC)c1ccc2cccnc2c1O (stereo not drawn)	PP1 inh 15
O=C(NC1CCN(S(=O)(=O)c2cccc([N+](=O)[O-])c2)CC1)C1CCCCC1	PP1 inh 16
COc1ccc(S(=O)(=O)N2CCCCCC2)cc1NC(=O)c1ccccc1	none
COc1ccc(NC(=O)CCC(=O)c2ccc(-c3ccccc3)cc2)cc1	PP1 inh 16
COc1ccc2ccccc2c1-c1c(C(=O)c2ccc(Br)cc2)[nH]c(N)c1C(=O)NC1CCCCC1	none (no result: PP5 primary, KLK7 zymogen act, PP1 inh, PG9 binder, GASC-1 inh)
C[C@H](CO)N1C[C@H](C)[C@@H](CN(C)C(=O)Nc2ccc3c(c2)OCO3)Oc2ccc(NC(=O)Cn3cnnn3)cc2C1=O	GASC-1 inh 68 (no result: PP5 primary, PP1 inh)
Cc1ccc(Cl)cc1N1CCN(C(=O)CSc2ccsc2[N+](=O)[O-])CC1	PP1 inh 17
Cc1cccc(OC[C@@H](O)CN2CCC(C(O)(c3ccccc3)c3ccccc3)CC2)c1	none (no result: PP5 primary, PP1 inh, PG9 binder, GASC-1 inh)
COC(=O)CCCC1=CC2=CC(=O)C(C)(OC(=O)c3cccs3)C(=O)C2=CN1Cc1ccccc1 (stereo not drawn)	none
COc1ccc2[nH]c3c(c2c1)CCN[C@]31C(=O)Nc2ccccc21	none (no result: PP5 primary, PP1 inh, PG9 binder, GASC-1 inh)
CN(C)C(=O)CN1c2cccc3cccc(c23)S1(=O)=O	none
CN(C)CCN(C(=O)/C=C/c1cccs1)c1nc2ccc(F)cc2s1	GASC-1 inh 50
COc1ccc(NC(=O)NCCCN2CCN(c3ccc(F)cc3)CC2)cc1OC	none (no result: PP5 primary, PP1 inh, PG9 binder, GASC-1 inh)
COc1cccc(/C=C2\CC3(OC(=O)C4CCCC4)CCCN2C3)c1 (stereo not drawn)	none (no result: PP5 primary, PP1 inh, PG9 binder, GASC-1 inh)
Cc1cc(Br)ccc1NC(=O)CN1CCN(c2ccccn2)CC1	none
CCN(CC)c1ccc(CNCc2cccs2)cc1	PP1 inh 17
Cc1ccc(C)n1Cc1ccc(C(=O)O)cc1	PP1 inh 18 (no result: NR1D1 modulator, KLK7 zymogen act, PG9 binder, GASC-1 inh)
c1ccc(Oc2nc(-c3ccccn3)nc3ccccc23)cc1	PP1 inh 16
COc1cccc(C(=O)Oc2cc3c4c(c2)C(C)=CC(C)(C)N4C(=O)C3=O)c1	PP1 inh 17
O=C1CN(C(=O)C2CCCCC2)C=CN1CCc1ccccc1Br	none (no result: PP5 primary, KLK7 zymogen act, PP1 inh, PG9 binder, GASC-1 inh)
C=CCNC(=O)C1CCN(c2cncnc2)CC1	none (no result: PP5 primary, PP1 inh, PG9 binder, GASC-1 inh)
Nc1ccc(/C=C/C(=O)c2ccco2)cc1	none
COc1ccc(CN(CCN2CCOCC2)C(=O)c2ccc(F)cc2Cl)cc1OC	none (no result: PP5 primary, PP1 inh, PG9 binder, GASC-1 inh)
COc1ccc(-c2cc(C(=O)OCC(=O)c3ccc(C)c([N+](=O)[O-])c3)c3ccccc3n2)cc1	none
CC(=O)c1ccc(N2CCN(C(=S)Nc3ccc(Oc4ccccc4)cc3)CC2)cc1	none
COc1cc2c(cc1OC)C1(Nc3c-2c(-c2ccccc2)nn3-c2ccccc2)C(=O)Nc2ccccc21 (stereo not drawn)	none
O=C(c1ccco1)N1CCN(C(=O)c2cc3ccccc3oc2=O)CC1	none
CN(C)C(=O)CCc1ccc2c3c([nH]c2c1)[C@]1(C)[C@@H](C(=O)N2CCOCC2)C[C@H](CC(=O)NCc2ccco2)C(=O)N1CC3	none (no result: PP5 primary, PP1 inh, GASC-1 inh)
CC1C(=O)N(Cc2ccc([N+](=O)[O-])cc2)c2ccccc2N1C(=O)C1CC1 (stereo not drawn)	GASC-1 inh 60
COc1ccc(/C=C2\SC(=S)N(CC(=O)NC3C=CS(=O)(=O)C3)C2=O)cc1 (stereo not drawn)	PP1 inh 16
O=C(Nc1ccccc1C(F)(F)F)c1cc(-c2ccccc2O)on1	PP1 inh 16
CC(=O)N1CCc2cc(S(=O)(=O)NCCC(=O)NCc3ccccc3)ccc21	none (no result: PP5 primary, PP1 inh, PG9 binder, GASC-1 inh)

Screening results deposited in PubChem by several laboratories.
